# The sample as a whole holds a higher share of hits than the screen did.
# TTR transcr act = activators of transthyretin transcription; hit rate 1.3% among 92,000; activation, % at 16.7 µM; SH-SY5Y TTR promoter Gaussia luciferase, luminescence; 100% = recombinant luciferase protein wells; AID 1117267;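 active means activation above the mean of all tested compounds plus 3 SD, cut at about 9.5% in these data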;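 further: cells exposed to compounds for one day before reading; 0% = median of all test compound wells on the plate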
# HuH7 TTR inh = counter-screen for TTR activators: TTR transcription inhibitors in HuH7 cells | shares compounds with TTR transcr act | HuH7 TTR promoter-Gaussia luciferase reporter, luminescence | inhibition, % at 16.7 µM | hit rate 4% among 1,100 | AID 1117279;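 active means average inhibition above the solvent-only control wells' mean plus 3 SD, cut at about 15% in these data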;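 further: 0% = cells with DMSO only and 100% = cells with inhibitor control FD; inhibitors lower well luminescence so higher value means more inhibition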
# TTR up confirm = human TTR transcription activation, confirmation; SHSY5Y TTR promoter Gaussia luciferase, luminescence; 100% = purified Lucia enzyme wells, no cells; 1,100 tested, under 10 active; shares compounds with TTR transcr act; activation, % at 16.7 µM;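 active means mean activation above a set limit taken from the earlier primary screen, cut at about 11% in these data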;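 further: 0% = DMSO-treated cells and 100% = recombinant Lucia luciferase without cells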
# * hit, by the source's call.
SMILES,TTR transcr act,others
CCOc1ccc(N=C2SCC(=O)N2CC)cc1,18.3*,HuH7 TTR inh=-11.3;TTR up confirm=0.1
COC(=O)[C@]12C[C@H](CC(=O)NCc3ccc(OC)c(OC)c3)C(=O)N(Cc3ccc4c(c3)OCO4)C1=C[C@H](C(C)C)O[C@@H]2C1CC1,0.2,
CC(C)(C)OC(=O)N1C(=O)[C@](OC(=O)c2ccccc2)(c2ccc(F)cc2)c2ccccc21,21.1*,HuH7 TTR inh=4.4;TTR up confirm=-0.8
O=C(CSc1cc(Cl)ccc1Cl)N/N=C/c1ccc[nH]1,-2.1,
Cc1cc(C)n2nc(C(=O)OCC(=O)c3ccccc3)nc2n1,-0.1,
O=C(NCCc1ccccc1)C1CCCN(S(=O)(=O)c2cccc3nonc23)C1 (centres undefined),10.0*,HuH7 TTR inh=-5.0;TTR up confirm=2.4
Cc1cccc(C)c1NC(=O)CSc1nnc(C)n1-c1ccccc1,-1.8,
CC1=C(C(=O)N2CCOCC2)CC(CC(=O)NCC2CCCCC2)C(=O)N1CCC1=CCCCC1 (centres undefined),1.8,
CCCCCCCCN1C(=O)[C@@H](CC(=O)NCc2cccc(C(F)(F)F)c2)C[C@@]2(C(=O)OC)C1=C[C@H](C(C)C)O[C@@H]2C1CC1,-1.4,
COC(=O)[C@@]12CCCCC=C1N(CCc1ccc(Cl)cc1)C(=O)[C@H]2CC(=O)NCc1cccc2ccccc12,-1.2,
CC1CCN(CC(=O)NCCc2ccc(F)cc2)CC1,-0.9,
O=C(C1CCN(c2nc(-c3ccc(Br)cc3)cs2)CC1)N1CCNCC1,2.0,
O=C(O)Cc1csc2ccccc12,11.8*,HuH7 TTR inh=-10.5;TTR up confirm=0.6
CCCC(=O)OCC(=O)Nc1ccccc1Sc1ccccc1,11.5*,HuH7 TTR inh=11.1;TTR up confirm=3.1
O=C(Cc1ccc(F)cc1)N1CCC(CC2CC(c3cccc(Br)c3)=NO2)(C(=O)NCC2CCCCC2)CC1 (centres undefined),-2.3,
COc1ccc(O)c(/C=N/NC(=O)CSc2nnc(C)n2-c2ccccc2)c1,11.1*,HuH7 TTR inh=-16.9;TTR up confirm=1.3
COC(=O)[C@]12C[C@H](CC(=O)N3CCCCC3)C(=O)N(Cc3ccc(Cl)cc3Cl)C1=C[C@H](C(C)(C)C)O[C@@H]2C,1.4,
C[C@H]1[C@@H](NC(=O)C2CCOC2)CC[C@@]23CCCN2C(=O)CCC[C@@H]13 (some centres undefined),-0.6,
Nn1c(-c2ccccc2)nc2ccccc2c1=O,2.7,
Cc1cc2oc(C(=O)N(Cc3ccc(N(C)C)cc3)CC3CCCO3)c(C)c2cc1C (centres undefined),50.7*,HuH7 TTR inh=-10.2;TTR up confirm=-0.3
CC12CN(C(=O)c3ccc([N+](=O)[O-])cc3)CC(C)(CN(C(=O)c3ccc([N+](=O)[O-])cc3)C1)C2=O,-0.7,
COP(=O)(OC)C(Cc1ccccc1)NC(=O)CNC(=O)OCc1ccccc1 (centres undefined),2.3,
CCCNC(=O)c1ccc(SC)cc1OC,2.5,
CO[C@H]([C@H](C)/C=C/N(C)C=O)[C@@H](C)C(=O)CC[C@H](C)[C@H](O)[C@H](C)[C@H]1OC(=O)/C=C/C(C)=C/C[C@H](O)C[C@@H]2C=CC[C@@H](C[C@H](OC)[C@@H](CO)[C@@H](OC)C[C@@H](OC)[C@@H]1C)O2,1.4,
CCN(C(=O)COC(=O)c1ccc2c(c1)OCO2)c1ccc(F)cc1,2.6,
SMILES,TTR transcr act,others
CCOC(=O)[C@]12CCCC=C1N(Cc1ccc(OC)cc1)C(=O)[C@@H]2CC(=O)NCCCN1CCCC1=O,0.7,
NC(=O)C1CCN(c2nc(-c3ccc4c(c3)OCCCO4)cs2)CC1,-0.3,
Cc1cccc(/C(N)=N/OC(=O)Cc2cccc3ccccc23)c1,1.9,
COc1ccc(/C=N/n2c(-c3n[nH]c4c3CCC4)n[nH]c2=S)c(OC)c1OC,5.3,
CC(C)(C)NC(=O)CSc1nnc(-c2ccncc2)n1Cc1ccccc1,-1.1,
C/C(=N\NC(=O)Cc1cccn1C)c1ccco1,0.0,
O=C(NCCc1ccccc1)OCc1cn(Cc2ccc(Cl)cc2)nn1,-0.2,
COc1ccc(/C=N/n2c(C)nnc2C)c(OC)c1OC,10.2*,HuH7 TTR inh=-6.3;TTR up confirm=-0.1
Cc1ccc(S(=O)(=O)Nc2nsc(N)n2)cc1,0.9,
Clc1cccc(Nc2nc(N3CCOCC3)nc(N3CCOCC3)n2)c1,2.4,
CCOC(=O)[C@]12CCCC=C1N(CCCOC)C(=O)[C@@H]2CC(=O)N1CCCCC1,-0.2,
O=C(Nc1ccccc1C(F)(F)F)O[C@@H]1CC[C@@]23CCCN2C(=O)CCC[C@H]3C1,-0.4,
Cc1ccc(C(=O)NC2CCCCN(Cc3ccccc3C)C2=O)cc1 (centres undefined),-1.1,
O=S(=O)(c1ccccc1)C1CC1(c1ccccc1)c1ccccc1 (centres undefined),13.6*,HuH7 TTR inh=-3.5;TTR up confirm=-0.1
CC(C)OC(=O)C1=CNCC(C)(C)c2c1[nH]c1cc(F)ccc21,-1.2,
COc1ccccc1CCC(=O)OCC(=O)Nc1c(C)nn(-c2ccccc2)c1C,4.7,
Cc1ccc(CN(C)C(=O)c2cccc(S(=O)(=O)N3CCN(Cc4ccccc4)CC3)c2)o1,-1.3,
Cn1ccsc1=NC(=O)c1ccccc1F,-0.2,
COC(=O)c1cc(-c2ccc(C)cc2)c(=O)n2c1CCC2,0.5,

# Source: PubChem BioAssay
